Test results reported in the supplement of paper PMC11732987, “Enantioselective OTUD7B fragment discovery through chemoproteomics screening and high-throughput optimisation” (Communications Chemistry, 2025).

How the values were obtained:
Assay in all cases: log2 ratio of Biotin-Ahx-Ub-VS probe labelling (fragment/DMSO); higher = less target engagement (more negative = stronger competition), active = hit call of the paper (q ≤ 0.05, log2 ratio ≤ -1)
Settings in all cases: compound concentration: 200 uM; treatment time: 3 h
[1] = target: USP34 (UniProt Q70CQ2)
USP34, sequence (Q70CQ2 whole entry, the tested form may be a part): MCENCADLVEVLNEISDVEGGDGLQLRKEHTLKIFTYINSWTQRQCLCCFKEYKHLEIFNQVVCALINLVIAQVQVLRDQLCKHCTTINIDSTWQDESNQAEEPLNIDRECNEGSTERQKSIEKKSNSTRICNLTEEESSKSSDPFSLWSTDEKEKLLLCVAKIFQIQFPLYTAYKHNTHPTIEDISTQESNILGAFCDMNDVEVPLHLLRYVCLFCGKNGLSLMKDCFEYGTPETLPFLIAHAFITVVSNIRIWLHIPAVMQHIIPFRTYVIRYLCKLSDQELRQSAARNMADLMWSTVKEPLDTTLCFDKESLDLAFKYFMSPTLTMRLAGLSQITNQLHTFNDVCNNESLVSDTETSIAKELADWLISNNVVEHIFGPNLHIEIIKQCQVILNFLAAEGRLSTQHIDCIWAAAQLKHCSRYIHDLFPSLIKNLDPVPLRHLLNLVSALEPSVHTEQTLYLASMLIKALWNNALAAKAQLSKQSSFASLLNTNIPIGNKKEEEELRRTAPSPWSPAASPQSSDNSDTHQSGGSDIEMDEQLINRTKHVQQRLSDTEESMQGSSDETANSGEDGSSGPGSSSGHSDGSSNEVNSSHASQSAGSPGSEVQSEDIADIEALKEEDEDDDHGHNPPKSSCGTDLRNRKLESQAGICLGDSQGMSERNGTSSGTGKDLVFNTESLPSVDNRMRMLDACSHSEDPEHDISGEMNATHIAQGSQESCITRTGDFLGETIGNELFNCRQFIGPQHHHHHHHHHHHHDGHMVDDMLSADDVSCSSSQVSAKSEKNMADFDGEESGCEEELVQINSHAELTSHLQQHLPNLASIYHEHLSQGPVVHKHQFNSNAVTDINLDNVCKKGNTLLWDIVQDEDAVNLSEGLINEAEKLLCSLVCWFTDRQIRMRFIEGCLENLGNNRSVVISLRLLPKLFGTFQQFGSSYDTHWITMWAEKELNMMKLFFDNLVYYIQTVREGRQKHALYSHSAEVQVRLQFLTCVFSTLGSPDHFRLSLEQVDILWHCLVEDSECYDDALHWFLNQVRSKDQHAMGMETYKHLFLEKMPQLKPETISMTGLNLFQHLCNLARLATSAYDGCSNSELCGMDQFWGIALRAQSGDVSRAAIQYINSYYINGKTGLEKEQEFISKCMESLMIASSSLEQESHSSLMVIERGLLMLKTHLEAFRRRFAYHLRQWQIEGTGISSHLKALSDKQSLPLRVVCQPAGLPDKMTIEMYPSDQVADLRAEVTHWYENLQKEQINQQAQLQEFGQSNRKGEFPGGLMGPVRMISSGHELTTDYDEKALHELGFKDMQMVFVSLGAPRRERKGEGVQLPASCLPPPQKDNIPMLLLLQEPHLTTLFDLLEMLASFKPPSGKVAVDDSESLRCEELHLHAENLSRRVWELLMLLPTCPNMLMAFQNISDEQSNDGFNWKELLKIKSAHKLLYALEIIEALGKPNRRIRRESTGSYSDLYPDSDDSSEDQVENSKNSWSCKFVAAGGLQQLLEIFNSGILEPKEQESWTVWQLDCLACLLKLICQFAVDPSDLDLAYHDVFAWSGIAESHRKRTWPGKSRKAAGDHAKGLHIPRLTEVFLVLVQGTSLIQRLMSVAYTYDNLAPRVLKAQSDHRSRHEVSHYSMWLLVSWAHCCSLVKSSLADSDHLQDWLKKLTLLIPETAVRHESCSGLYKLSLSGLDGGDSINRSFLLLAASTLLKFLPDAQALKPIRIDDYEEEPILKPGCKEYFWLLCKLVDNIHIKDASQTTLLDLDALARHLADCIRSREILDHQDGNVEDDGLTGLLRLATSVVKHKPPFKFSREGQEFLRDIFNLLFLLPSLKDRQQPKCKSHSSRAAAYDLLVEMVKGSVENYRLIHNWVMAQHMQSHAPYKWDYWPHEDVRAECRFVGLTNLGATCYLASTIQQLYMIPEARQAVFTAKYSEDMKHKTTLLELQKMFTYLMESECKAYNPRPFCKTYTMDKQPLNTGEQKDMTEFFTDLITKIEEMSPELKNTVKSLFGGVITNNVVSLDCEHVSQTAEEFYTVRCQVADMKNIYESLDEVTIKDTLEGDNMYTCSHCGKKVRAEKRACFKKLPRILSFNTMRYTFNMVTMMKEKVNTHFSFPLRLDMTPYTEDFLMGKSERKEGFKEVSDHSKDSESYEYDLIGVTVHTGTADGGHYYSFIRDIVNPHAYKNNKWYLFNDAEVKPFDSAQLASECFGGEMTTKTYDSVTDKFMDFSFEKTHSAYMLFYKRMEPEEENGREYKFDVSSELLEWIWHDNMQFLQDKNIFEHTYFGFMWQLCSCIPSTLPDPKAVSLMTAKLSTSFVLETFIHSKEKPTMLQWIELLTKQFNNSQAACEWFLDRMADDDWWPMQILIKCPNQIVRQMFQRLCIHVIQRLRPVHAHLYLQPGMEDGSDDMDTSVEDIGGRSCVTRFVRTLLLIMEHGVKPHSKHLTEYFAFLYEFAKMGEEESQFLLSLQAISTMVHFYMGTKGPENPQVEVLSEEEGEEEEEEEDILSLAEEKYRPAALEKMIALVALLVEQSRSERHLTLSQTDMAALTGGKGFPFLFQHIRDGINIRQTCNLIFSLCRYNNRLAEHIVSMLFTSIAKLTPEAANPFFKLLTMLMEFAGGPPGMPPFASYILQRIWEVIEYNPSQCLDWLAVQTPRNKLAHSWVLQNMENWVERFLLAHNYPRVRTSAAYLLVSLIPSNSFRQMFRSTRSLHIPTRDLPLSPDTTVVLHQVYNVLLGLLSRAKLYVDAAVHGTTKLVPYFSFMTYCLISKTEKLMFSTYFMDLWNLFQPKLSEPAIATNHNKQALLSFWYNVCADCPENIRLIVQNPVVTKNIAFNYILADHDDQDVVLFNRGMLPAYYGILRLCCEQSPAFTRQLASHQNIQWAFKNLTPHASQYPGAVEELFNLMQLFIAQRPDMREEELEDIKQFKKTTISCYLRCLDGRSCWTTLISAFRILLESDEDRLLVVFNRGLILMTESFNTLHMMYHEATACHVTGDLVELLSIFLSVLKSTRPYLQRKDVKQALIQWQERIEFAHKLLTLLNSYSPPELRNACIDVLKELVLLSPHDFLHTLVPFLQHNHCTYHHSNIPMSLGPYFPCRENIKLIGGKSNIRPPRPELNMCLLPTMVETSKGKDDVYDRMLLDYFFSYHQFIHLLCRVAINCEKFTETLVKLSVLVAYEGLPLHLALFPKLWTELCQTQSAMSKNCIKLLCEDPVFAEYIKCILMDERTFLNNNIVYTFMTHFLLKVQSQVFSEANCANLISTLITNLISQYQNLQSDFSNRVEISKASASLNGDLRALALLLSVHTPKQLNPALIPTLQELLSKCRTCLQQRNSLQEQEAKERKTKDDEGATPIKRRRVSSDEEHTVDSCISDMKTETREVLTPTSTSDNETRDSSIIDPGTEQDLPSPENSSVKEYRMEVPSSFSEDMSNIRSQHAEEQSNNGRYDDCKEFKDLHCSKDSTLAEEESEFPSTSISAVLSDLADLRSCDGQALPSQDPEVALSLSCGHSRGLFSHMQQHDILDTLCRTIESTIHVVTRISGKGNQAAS
Outline: (§1)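 Labelling with Biotin-Ahx-Ub-VS (0.5 µM final, 1 h) followed a 3 h triplicate treatment of HEK293T lysate (495 µg per sample, Tris/CHAPS/IGEPAL buffer with protease inhibitors) with fragment at 200 µM or vehicle. Labelled DUBs were NeutrAvidin-enriched, digested with LysC and trypsin, and run by diaPASEF LC-MS/MS. The values, average log2 fragment/vehicle ratios by unpaired t-test, come from global-median-normalised Spectronaut label-free quantities. Proteins with ≥2 unique peptides were used.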

[2] = target: T1, USP36 (UniProt Q9P275)
T1 sequence (whole entry): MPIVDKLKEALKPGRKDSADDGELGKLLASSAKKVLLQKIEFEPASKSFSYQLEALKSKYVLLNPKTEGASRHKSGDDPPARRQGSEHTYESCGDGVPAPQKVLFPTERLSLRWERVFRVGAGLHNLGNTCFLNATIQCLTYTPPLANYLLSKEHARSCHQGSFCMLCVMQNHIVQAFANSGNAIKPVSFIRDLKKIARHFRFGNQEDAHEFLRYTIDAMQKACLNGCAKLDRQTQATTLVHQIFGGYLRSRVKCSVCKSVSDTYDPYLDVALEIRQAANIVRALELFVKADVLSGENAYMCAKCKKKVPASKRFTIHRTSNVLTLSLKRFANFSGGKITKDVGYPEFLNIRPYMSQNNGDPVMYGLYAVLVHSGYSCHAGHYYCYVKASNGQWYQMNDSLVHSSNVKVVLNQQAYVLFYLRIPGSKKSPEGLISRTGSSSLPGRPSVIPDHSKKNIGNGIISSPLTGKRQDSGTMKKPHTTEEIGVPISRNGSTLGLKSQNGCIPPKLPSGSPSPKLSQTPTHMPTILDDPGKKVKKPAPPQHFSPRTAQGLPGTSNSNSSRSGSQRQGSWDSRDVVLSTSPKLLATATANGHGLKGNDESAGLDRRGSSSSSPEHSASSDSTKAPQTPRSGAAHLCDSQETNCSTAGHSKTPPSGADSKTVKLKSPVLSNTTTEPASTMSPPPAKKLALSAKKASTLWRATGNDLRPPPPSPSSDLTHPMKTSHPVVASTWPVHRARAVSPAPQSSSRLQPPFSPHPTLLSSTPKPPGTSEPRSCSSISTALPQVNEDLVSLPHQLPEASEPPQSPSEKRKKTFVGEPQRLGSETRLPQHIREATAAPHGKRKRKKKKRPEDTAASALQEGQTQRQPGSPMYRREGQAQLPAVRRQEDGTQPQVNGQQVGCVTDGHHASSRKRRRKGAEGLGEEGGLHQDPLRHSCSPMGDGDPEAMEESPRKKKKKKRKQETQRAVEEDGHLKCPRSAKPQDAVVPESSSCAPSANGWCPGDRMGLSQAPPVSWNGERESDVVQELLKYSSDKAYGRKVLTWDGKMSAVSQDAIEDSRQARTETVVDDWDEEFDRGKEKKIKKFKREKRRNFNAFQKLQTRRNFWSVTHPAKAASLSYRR
Outline: as §1

[3] = target: T2, USP38 (UniProt Q8NB14)
T2 sequence (whole entry): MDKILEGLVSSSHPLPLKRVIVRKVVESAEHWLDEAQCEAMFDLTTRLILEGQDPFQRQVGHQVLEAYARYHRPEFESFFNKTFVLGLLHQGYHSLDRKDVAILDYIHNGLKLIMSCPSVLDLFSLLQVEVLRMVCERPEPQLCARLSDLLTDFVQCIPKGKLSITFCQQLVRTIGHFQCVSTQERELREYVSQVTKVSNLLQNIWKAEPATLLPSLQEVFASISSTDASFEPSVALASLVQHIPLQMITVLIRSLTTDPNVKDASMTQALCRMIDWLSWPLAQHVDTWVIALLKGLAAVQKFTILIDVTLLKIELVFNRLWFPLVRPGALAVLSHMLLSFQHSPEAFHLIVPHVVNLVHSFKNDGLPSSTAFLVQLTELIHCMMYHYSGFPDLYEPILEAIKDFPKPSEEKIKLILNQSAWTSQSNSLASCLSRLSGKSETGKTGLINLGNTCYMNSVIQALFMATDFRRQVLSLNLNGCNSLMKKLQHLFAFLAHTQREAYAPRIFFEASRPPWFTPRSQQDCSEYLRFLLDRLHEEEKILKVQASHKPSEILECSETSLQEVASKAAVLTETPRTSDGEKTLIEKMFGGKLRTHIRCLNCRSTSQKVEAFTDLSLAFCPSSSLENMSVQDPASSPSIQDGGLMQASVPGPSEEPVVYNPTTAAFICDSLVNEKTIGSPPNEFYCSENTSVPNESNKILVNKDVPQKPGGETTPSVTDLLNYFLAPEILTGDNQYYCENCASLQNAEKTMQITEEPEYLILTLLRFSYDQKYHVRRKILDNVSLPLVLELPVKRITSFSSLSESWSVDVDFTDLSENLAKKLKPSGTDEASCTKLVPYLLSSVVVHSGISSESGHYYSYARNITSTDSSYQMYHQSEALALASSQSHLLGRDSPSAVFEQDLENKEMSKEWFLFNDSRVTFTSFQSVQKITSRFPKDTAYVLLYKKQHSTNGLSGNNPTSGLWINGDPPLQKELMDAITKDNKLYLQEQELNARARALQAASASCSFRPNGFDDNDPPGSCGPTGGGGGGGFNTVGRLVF
Outline: as §1

[4] = target: T3, USP39 (UniProt Q53GS9)
T3 sequence (whole entry): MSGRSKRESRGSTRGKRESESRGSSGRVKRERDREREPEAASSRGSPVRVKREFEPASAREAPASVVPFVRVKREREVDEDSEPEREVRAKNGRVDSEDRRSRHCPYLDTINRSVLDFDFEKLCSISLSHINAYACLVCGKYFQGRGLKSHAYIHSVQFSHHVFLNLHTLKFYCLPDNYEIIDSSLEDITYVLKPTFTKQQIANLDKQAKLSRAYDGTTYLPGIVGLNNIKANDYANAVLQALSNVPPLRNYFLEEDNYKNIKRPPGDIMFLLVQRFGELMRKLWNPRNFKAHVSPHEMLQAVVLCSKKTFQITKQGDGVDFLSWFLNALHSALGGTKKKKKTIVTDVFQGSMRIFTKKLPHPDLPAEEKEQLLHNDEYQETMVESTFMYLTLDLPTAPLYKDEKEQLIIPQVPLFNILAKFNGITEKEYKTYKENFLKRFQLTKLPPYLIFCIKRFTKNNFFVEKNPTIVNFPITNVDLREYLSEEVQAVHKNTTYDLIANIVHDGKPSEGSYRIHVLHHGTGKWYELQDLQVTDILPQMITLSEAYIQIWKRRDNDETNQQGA
Outline: as §1

[5] = target: T4, USP4 (UniProt Q13107)
T4 sequence (whole entry): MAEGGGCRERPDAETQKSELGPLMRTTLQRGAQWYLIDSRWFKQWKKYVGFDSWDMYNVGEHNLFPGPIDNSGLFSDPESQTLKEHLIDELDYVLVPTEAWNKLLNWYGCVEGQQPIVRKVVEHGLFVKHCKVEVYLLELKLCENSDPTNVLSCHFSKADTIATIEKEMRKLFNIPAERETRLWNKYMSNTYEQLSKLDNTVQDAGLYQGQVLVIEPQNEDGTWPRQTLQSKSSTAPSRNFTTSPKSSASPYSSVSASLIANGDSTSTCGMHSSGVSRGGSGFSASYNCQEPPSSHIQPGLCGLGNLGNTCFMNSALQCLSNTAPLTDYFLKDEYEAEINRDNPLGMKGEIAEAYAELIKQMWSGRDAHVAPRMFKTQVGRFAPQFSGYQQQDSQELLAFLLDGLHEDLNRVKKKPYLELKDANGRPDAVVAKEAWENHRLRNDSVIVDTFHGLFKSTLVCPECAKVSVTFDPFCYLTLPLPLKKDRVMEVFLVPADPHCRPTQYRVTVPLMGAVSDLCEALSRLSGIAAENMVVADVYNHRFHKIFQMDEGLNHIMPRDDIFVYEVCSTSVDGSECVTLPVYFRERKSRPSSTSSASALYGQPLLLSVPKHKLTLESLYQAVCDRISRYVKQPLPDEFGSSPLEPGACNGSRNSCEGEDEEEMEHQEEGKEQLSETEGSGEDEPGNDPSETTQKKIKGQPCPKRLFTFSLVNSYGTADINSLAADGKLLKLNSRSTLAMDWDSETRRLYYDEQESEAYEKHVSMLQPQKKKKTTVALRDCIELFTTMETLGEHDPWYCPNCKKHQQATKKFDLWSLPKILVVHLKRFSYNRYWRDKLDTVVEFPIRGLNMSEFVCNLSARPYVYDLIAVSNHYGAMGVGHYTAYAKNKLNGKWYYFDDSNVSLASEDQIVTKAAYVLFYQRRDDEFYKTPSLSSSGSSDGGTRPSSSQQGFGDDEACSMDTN
Outline: as §1

Measured: log2 ratio of Biotin-Ahx-Ub-VS probe labelling

Cc1ccc(N(CCC#N)C(=O)CCl)cc1C
inactive: [1] -0.0882 | [2] -0.062 | [3] -0.15 | [4] 0.18 | [5] 0.0498
